Ten compounds from PubChem BioAssay (NCI) can be followed below.

Molecules are shown by their SMILES. Compounds without any hit were thinned out: in the full panel of roughly 83,000, 20% have a hit.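 Percent growth is the endpoint: 0 to 100 indicates growth inhibition (40 means 60% inhibition), 0 means no net growth, and negative values indicate cell death.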 Values without a mark were called inactive. Active and inactive are the calls of the source. The calls were made as follows: active = growth percent below 10; inactive = the rest.

Some test systems named below: RPMI-8226 leukemia; OVCAR-8 ovarian; OVCAR-5 ovarian; OVCAR-4 ovarian; SK-OV-3 ovarian; OVCAR-3 ovarian; HS 578T breast; NCI/ADR-RES ovarian; T-47D breast; BT-549 breast; MDA-MB-435 melanoma; SW-620 colon; MCF7 breast; HCT-116 colon; HCC-2998 colon; KM12 colon; IGROV1 ovarian.
Common to all, as to test: NCI-60 one-dose screen, 48 h (100 = growth as untreated, 0 = no growth, -100 = all killed)
Holding throughout (conditions): 10 µM

On to `Nc1nc(N)c2c(ccc3nccc32)[nH]1`, for which the growth with RPMI-8226 leukemia was 43.2%; in the assay on OVCAR-8 ovarian it was 26.2%; in the assay on OVCAR-5 ovarian, 65.2%; in the assay with OVCAR-4 ovarian, 66.1%; in the assay on SK-OV-3 ovarian, 58.8%; with OVCAR-3 ovarian it was 75.5%. The growth in the assay on HS 578T breast was 89.5%; in the assay on NCI/ADR-RES ovarian, 53.1%; in the assay with T-47D breast it was 73%; in the assay on BT-549 breast, 21%; in the assay with MDA-MB-435 melanoma, 34.8%; with SW-620 colon, 29.4%. The growth with MCF7 breast was 54%; in the assay with HCT-116 colon, 15.1%; in the assay on HCC-2998 colon, 54.4%; in the assay with KM12 colon, 62.4%.

In the case of `c1ccc2c(-c3nc(N4CCOCC4)c4c5c(sc4n3)CCCCCC5)cccc2c1`, the growth was 112% with RPMI-8226 leukemia; 101% with OVCAR-8 ovarian; 103% in the assay on OVCAR-5 ovarian; 106% in the assay with OVCAR-4 ovarian; 111% with SK-OV-3 ovarian; 112% in the assay on IGROV1 ovarian. The growth in the assay with HS 578T breast is 104%; with NCI/ADR-RES ovarian, 109%; in the assay on T-47D breast, 95%; with BT-549 breast, 97.9%; in the assay with MDA-MB-435 melanoma, 111%; with SW-620 colon, 108%. The growth in the assay with MCF7 breast is 91.8%; in the assay with HCT-116 colon it was 109%; with HCC-2998 colon, 106%; with KM12 colon, 109%.

With `COc1ccc(/C(=C2/O[C@@H]([C@H]3COC(C)(C)O3)[C@H]3OC(C)(C)O[C@@H]23)c2cc(OC)c(OC)c(OC)c2)cc1O`, the growth was 36.4% in the assay with RPMI-8226 leukemia; 96.1% in the assay on OVCAR-8 ovarian; 92.9% in the assay on OVCAR-5 ovarian; 106% with OVCAR-4 ovarian; 90.1% with SK-OV-3 ovarian; 92.6% in the assay with IGROV1 ovarian. Moreover, the growth was 58.3% in the assay on OVCAR-3 ovarian; -10.5% (active) in the assay with NCI/ADR-RES ovarian; 115% with T-47D breast; 67.5% in the assay with BT-549 breast; -10.2% (active) in the assay with MDA-MB-435 melanoma; 60.9% in the assay with MCF7 breast. Further, the growth in the assay on HCT-116 colon is 78.1%; in the assay with KM12 colon, 5.71% (active).

In the case of `Clc1cccc(-c2nc(-c3cccs3)no2)c1`, the growth in the assay with RPMI-8226 leukemia was 93.7%; in the assay with OVCAR-8 ovarian, 107%; in the assay with OVCAR-5 ovarian, 108%; in the assay with OVCAR-4 ovarian, 65.8%; in the assay with SK-OV-3 ovarian, 106%; with OVCAR-3 ovarian, 104%. Moreover, the growth in the assay with HS 578T breast was 136%; in the assay on NCI/ADR-RES ovarian, 107%; with T-47D breast, 66.7%; in the assay with BT-549 breast it was 111%; in the assay with MDA-MB-435 melanoma it was 111%; with SW-620 colon, 106%. The growth in the assay on MCF7 breast is 36.8%; in the assay on HCT-116 colon, 92.4%; in the assay on HCC-2998 colon it was 32.9%; with KM12 colon, 92.4%.

In the case of `Nc1ccn(C2CC(O)C(CO)O2)c(=O)n1` (centres undefined), the growth in the assay on RPMI-8226 leukemia was 112%; with OVCAR-8 ovarian it was 106%; in the assay on OVCAR-5 ovarian, 92.4%; in the assay on OVCAR-4 ovarian it was 114%; with SK-OV-3 ovarian, 105%; in the assay on OVCAR-3 ovarian it was 123%. Besides, the growth in the assay on HS 578T breast was 111%; in the assay on NCI/ADR-RES ovarian it was 102%; in the assay on MDA-MB-435 melanoma, 107%; in the assay with SW-620 colon it was 113%; with MCF7 breast, 103%; in the assay with HCT-116 colon, 109%. Besides, the growth in the assay with HCC-2998 colon was 2.98% (active); in the assay with KM12 colon, 110%.

With `C#Cc1ccc(-n2c(/C=C/c3ccc(C(F)(F)F)cc3)nc3ncccc3c2=O)cc1`, the growth was -9.89% (active) in the assay with RPMI-8226 leukemia; 17.2% with OVCAR-8 ovarian; 68.8% in the assay on OVCAR-5 ovarian; -42.6% (active) in the assay on OVCAR-4 ovarian; 34% with IGROV1 ovarian; -8.86% (active) in the assay with OVCAR-3 ovarian. Moreover, the growth was 72.4% in the assay on HS 578T breast; 29.3% in the assay with NCI/ADR-RES ovarian; 35.4% in the assay with T-47D breast; 24.8% in the assay with BT-549 breast; 6.06% (active) in the assay on MDA-MB-435 melanoma; -12.3% (active) with SW-620 colon. In addition, the growth in the assay with MCF7 breast was 14.9%; in the assay with HCT-116 colon, 1.75% (active); with HCC-2998 colon, 18.7%.

For `CCC1(C(C)C)NC(=O)NC1=O` (centres undefined), the growth with RPMI-8226 leukemia was 91.8%; with OVCAR-8 ovarian it was 104%; with OVCAR-5 ovarian it was 89.3%; in the assay with OVCAR-4 ovarian, 103%; in the assay with SK-OV-3 ovarian, 107%; in the assay with IGROV1 ovarian, 112%. In addition, the growth in the assay on OVCAR-3 ovarian was 115%; in the assay on NCI/ADR-RES ovarian, 99.5%; with T-47D breast, 97%; in the assay on BT-549 breast it was 104%; in the assay with MDA-MB-435 melanoma, 106%; in the assay on MCF7 breast it was 103%. In addition, the growth with HCT-116 colon is 101%; with KM12 colon, 104%.

Regarding `N=C1c2nc3n(c2C(=O)c2nc4n(c21)CCCC4)CCCC3`, the growth with RPMI-8226 leukemia is 82.2%; in the assay with OVCAR-8 ovarian, 91.5%; in the assay on OVCAR-5 ovarian, -57.8% (active); with OVCAR-4 ovarian it was 96.2%; in the assay with SK-OV-3 ovarian, 95%; with OVCAR-3 ovarian, 98.4%. Further, the growth is -28.7% (active) in the assay with HS 578T breast; 85.7% with NCI/ADR-RES ovarian; 71.9% in the assay on T-47D breast; -37.2% (active) in the assay with BT-549 breast; -82.5% (active) with MDA-MB-435 melanoma; 23.7% with SW-620 colon. Further, the growth in the assay with MCF7 breast was -6.98% (active); with HCT-116 colon, 65.8%; in the assay on HCC-2998 colon, 87.3%; with KM12 colon it was 66.7%.

`Cc1cc(O)c(C(C)(C)C)cc1Sc1cc(C(C)(C)C)c(O)cc1C`: the growth in the assay with RPMI-8226 leukemia was 12.8%; in the assay on OVCAR-8 ovarian, 73.6%; in the assay with OVCAR-5 ovarian, 90.4%; in the assay with OVCAR-4 ovarian, 28.3%; in the assay with SK-OV-3 ovarian it was 65.3%; in the assay with IGROV1 ovarian it was 39.1%. Further, the growth in the assay on OVCAR-3 ovarian was 29.3%; in the assay with NCI/ADR-RES ovarian, 30.7%; in the assay with T-47D breast, 18.6%; with BT-549 breast, 65.9%; with MDA-MB-435 melanoma it was 54.8%; with MCF7 breast, 34.7%. For the same compound, the growth in the assay on HCT-116 colon was 29%; with KM12 colon it was 47%.

Regarding `COc1ccccc1CNCCN1C(=O)c2ccc3c4c(ccc(c24)C1=O)C(=O)N(CCNCc1ccccc1OC)C3=O`, the growth in the assay with RPMI-8226 leukemia is -67.7% (active); in the assay with OVCAR-8 ovarian, -77.7% (active); with OVCAR-5 ovarian, -52.6% (active); in the assay on OVCAR-4 ovarian it was -99.7% (active); in the assay with SK-OV-3 ovarian, -79.6% (active); in the assay with IGROV1 ovarian, -72.5% (active). Moreover, the growth in the assay on OVCAR-3 ovarian was -78.5% (active); in the assay with NCI/ADR-RES ovarian it was -62.6% (active); in the assay with T-47D breast it was -65.8% (active); with BT-549 breast, -94% (active); with MDA-MB-435 melanoma, -80.2% (active); in the assay with MCF7 breast it was -69.2% (active). For the same compound, the growth with HCT-116 colon was -92.6% (active); with KM12 colon it was -96.6% (active).
